Assay outcomes: PubChem, several laboratories
ANO1 activ = activates or potentiates the mouse TMEM16A chloride channel | B-score at 10 µM | hit rate 0.3% among 340,000 | Q8BHY3 | HEK293 TMEM16A/YFP-H148Q/I152L, iodide quench fluorescence; active compounds read low;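 active = fluorescence-ratio B-score plate-corrected deviation score at least 3 library SD below zero, with starting fluorescence score within 5 deviations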;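 note: channel opened by trigger with iodide after compound preincubation; score built on the fluorescence ratio of max minus min over baseline; more negative score means more quench and so TMEM16A activation or potentiation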
CHT allo act = human CHT allosteric activation. Q9GZV3. B-score at 10 µM. CHT-expressing cells, membrane potential dye, choline EC20; active compounds read high; LV-AA mutant CHT in HEK293 cells. hit rate 0.49% among 310,000;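 active = initial fluorescence not abnormally high and integrated response B-score, plate-corrected, over 3 SD above library mean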
PKA-R2B act = PKA-R2B complex activation; PKA-R2B holoenzyme dissociation, Cy5-IP20 fluorescence polarization; R2B truncated from residue 108, S112A mutant; 0% DMSO only, 100% 113 µM cGMP; activation, % at 11.4 µM; hit rate 0.079% among 340,000; AID 504700;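 active = activation above a cutoff set at the mean over all compounds plus 3 SD, cut at about 18% in these data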;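 note: higher means more holoenzyme dissociation and a rise in polarization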
Target sequence (P31323 whole entry, looked up, other chains not shown, the tested form may be a part): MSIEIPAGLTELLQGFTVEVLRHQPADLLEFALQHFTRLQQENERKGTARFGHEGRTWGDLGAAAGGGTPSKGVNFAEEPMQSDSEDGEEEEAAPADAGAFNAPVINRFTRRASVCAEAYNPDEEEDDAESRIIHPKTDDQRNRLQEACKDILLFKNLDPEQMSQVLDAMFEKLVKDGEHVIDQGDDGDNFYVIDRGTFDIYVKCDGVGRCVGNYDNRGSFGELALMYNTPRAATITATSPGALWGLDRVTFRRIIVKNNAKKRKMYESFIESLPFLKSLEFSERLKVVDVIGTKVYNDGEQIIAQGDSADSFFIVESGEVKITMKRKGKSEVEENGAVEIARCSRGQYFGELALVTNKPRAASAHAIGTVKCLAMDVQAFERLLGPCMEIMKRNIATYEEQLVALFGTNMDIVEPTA
CHT inh = inhibits the human high affinity choline transporter; CHT-expressing cells, membrane potential dye, choline response; active compounds read low; B-score at 10 µM; hit rate 0.86% among 310,000;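 active = B-score over 3 SD under the library average, and starting fluorescence ratio not unusually high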;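 note: choline stimulus applied at its EC90 after an EC20 pre-addition; B-score computed on integrated fluorescence ratio after choline addition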
PKA-R1A act = activators of PKA-R1A complex. P00514+P68181. PKA-R1A dissociation, Cy5-IP20 fluorescence polarization; scaled: DMSO 0%, 113 µM cGMP 100%. activation, % at 11.4 µM. hit rate 0.083% among 340,000. AID 504707;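 active = percent activation above the mean of all tested compounds plus 3 SD, cut at about 19% in these data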;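 note: higher means more PKAc released from R1A so a rise in polarization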
TMEM16A inh = mouse TMEM16A channel inhibition, primary screen; HEK293 TMEM16A/YFP iodide influx fluorescence, ionomycin; normalized B-score (activity score, 25-100; higher = stronger inhibition) at 10 µM; hit rate 1.2% among 310,000; Q8BHY3;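 active = ratio plate-corrected score three or more library SD toward inhibition, starting fluorescence score within five deviations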;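 note: score derived from kinetic fluorescence span divided by baseline fluorescence per well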
CHT inh conf = confirmation of human choline transporter CHT inhibitors; shares compounds with CHT inh; CHT-expressing cells, choline membrane potential dye; LV-to-AA substituted CHT, HEK293 cells; CHT activity remaining % of control (active compounds read low), % at 10 µM; hit rate 70% among 2,400;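 active = choline transporter activity left, mean of duplicates at 10 µM, below buffer-only control mean minus 3 SD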;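 note: depolarization triggered by choline at its EC90 following an EC20 pre-addition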
HEK293 MPD ctr = CHT inhibitor counter-screen hit in parental HEK293 cells | membrane potential dye, choline response; active = decrease or increase beyond buffer ±3SD | shares compounds with CHT inh | AID 493222 | hit rate 4% among 2,400 | membrane potential ratio readout (active if shifted either direction beyond buffer ±3SD; no single direction) at 10 µM;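 note: parental cells lack the transporter so any hit is non-specific; ratio is peak minus trough fluorescence over baseline after EC90 choline challenge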
Large screens that a line does not name were inactive (follow-up assays come after a bar, where shown). An excerpt weighted towards active compounds, which were near 2.5% of everything screened.

O=C(Nc1ccc2c(c1)OCCO2)c1ccc(S(=O)(=O)N2CCCCC2)cc1	CHT inh -6.1 | CHT inh conf inactive | HEK293 MPD ctr inactive
Cc1ccccc1OCCC(=O)OCC(=O)NCCc1ccccc1	none
Cc1nc2oc3c(=O)[nH]cnc3c2c2c1COC(C)(C)C2	none
Cc1ccc(S(=O)(=O)N2[C@@H](c3ccc(Cl)cc3)C(C(=O)O)=CC[C@H]2c2ccc(Cl)c(Cl)c2)cc1	CHT inh -6.2, TMEM16A inh 100 | CHT inh conf 65% | HEK293 MPD ctr inactive
CC(=O)Oc1cc2c3c(c1)/C(=C1/SC(=S)NC1=O)C(=O)N3C(C)(C)C=C2C	CHT inh -6.77, TMEM16A inh 100 | CHT inh conf 36.8% | HEK293 MPD ctr inactive
C/C(=N\Nc1ccccn1)c1ccc(OC(F)F)cc1	none
CN1C(=O)CC(c2ccccc2)CC1=O	CHT inh -13 | CHT inh conf inactive | HEK293 MPD ctr inactive
Cn1c(-c2ccccc2)cnc1NCc1ccc(F)cc1	none (no result: CHT allo act, CHT inh, TMEM16A inh)
CC1CCN(C(=O)C2CCCN(c3ncnc4c3nc3n4CCCCC3)C2)CC1 (centres undefined)	none
Cc1ccc(S(=O)(=O)N(C)C)cc1NC(=O)C1CCCCC1	none
Cc1cc(C)c(NC(=O)CCCCCNC2CCCCC2)c(C)c1	CHT inh -5.2 | CHT inh conf 7.1% | HEK293 MPD ctr inactive
COc1cccc(CNCc2ccc(OC)cc2OC)c1	none
COc1ccc(Cc2noc(CN(C)CC(O)c3ccccc3)n2)cc1OC (centres undefined)	CHT inh -5.7 | CHT inh conf inactive | HEK293 MPD ctr inactive
Cc1ccccc1C1CCCN(Cc2nc(CC3CC3)no2)C1 (centres undefined)	none
COc1ccc(OCC(=O)N/N=C/C=C/c2ccccc2)cc1	CHT inh -7.9 | CHT inh conf 69% | HEK293 MPD ctr inactive
CCOc1ccc([C@@H]2CC=C(C(=O)O)[C@H](c3cccc(Cl)c3)N2S(=O)(=O)c2ccc(C)cc2)cc1	ANO1 activ -6.9, CHT inh -6.1 | CHT inh conf 62% | HEK293 MPD ctr inactive
CCCCn1c(N)c(N(CCC(C)C)C(=O)c2[nH]c(C)c(C(=O)OCC)c2C)c(=O)[nH]c1=O	none
Cc1ccc(S(=O)(=O)NC(C)C(=O)Nc2ccc3c(c2)OCO3)cc1 (centres undefined)	CHT inh -9 | CHT inh conf inactive | HEK293 MPD ctr inactive
C=CCSc1nc2ccccc2n1Cc1nnc(-c2cccs2)o1	CHT inh -6.2 | CHT inh conf 59% | HEK293 MPD ctr inactive
CCCC1(c2ccccc2)NC(=O)N(CC(=O)Nc2cc(OC)cc(OC)c2)C1=O (centres undefined)	none
Cc1ccnc(NS(=O)(=O)c2ccc(NC(=O)c3ccc(Cl)cc3[N+](=O)[O-])cc2)n1	CHT inh -5.5 | CHT inh conf 51% | HEK293 MPD ctr inactive
CC(C)(C)c1ccc(CN(Cc2ccco2)Cc2nnnn2C2CCCC2)cc1	none
Cc1ccc(-c2csc3ncnc(-n4cnc5ccccc54)c23)cc1	CHT inh -7.5 | CHT inh conf 24% | HEK293 MPD ctr inactive
COc1ccc(C)cc1Nc1nc(N)c2ccccc2n1	CHT inh -13 | CHT inh conf 41% | HEK293 MPD ctr inactive
Cc1ccc(C2=NN(CC(=O)NCCN(CC(C)C)CC(C)C)C(=O)CC2)cc1	none
CCCN(c1ccccc1F)S(=O)(=O)c1c[nH]c(C(=O)OC)c1	none
Cc1cc(=O)n2c3ccccc3n(C)c2n1	none
Cc1c(/C=N\NC(=O)c2ccc([N+](=O)[O-])cc2)cnn1C	CHT inh -7.7 | CHT inh conf inactive | HEK293 MPD ctr inactive
